PubChem BioAssay AID1117283 (Broad Institute, 2014)
Entries with a potency or affinity are not part of this list. Active and inactive are the calls of the source.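 Rule for the calls: active = fluorescent signal decreased by at least 40%; inconclusive = no clear call, values can overlap the other calls; inactive = the rest, including activity opposite to the expected direction.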

Test: inhibition of fibronectin matrix deposition – AH1F cells, Alexa488-fibronectin fluorescence, cherry-pick, set 2, dose response (AID 1117283);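 note: AH1F fibroblasts given Alexa488-labelled fibronectin at 24 nM final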
Settings: AH1F fibroblasts, overnight; series mostly up to 35 µM; activity change, negative = inhibition: at the top concentration

Compound | activity change, negative = inhibition
O=C(CCC(=O)c1cccs1)NCc1cccnc1 | -2.53% (inactive)
COc1cccc(-c2ccc3c(c2)[C@@H]2[C@@H](CCN2S(=O)(=O)c2cccc(OC)c2)[C@@H](CO)N3)c1 | -8.07% (inactive)
COc1cccc(CNC(=O)CCc2nnc3ccc(NCCCN4CCCC4=O)nn23)c1 | 0.665% (inactive)
CCCCNC(=O)Nc1nc2ccc(CC)cc2s1 | -3.71% (inactive)
CCc1ccc(NC(=O)CSc2nnc(-c3ccco3)o2)cc1 | -4.56% (inactive)
C[C@@H]1CN([C@H](C)CO)C(=O)c2cc(NC(=O)C3CCCCC3)ccc2O[C@H]1CN(C)Cc1ccc(-c2ccccc2)cc1 | -2.89% (inactive)
CCCc1cc(C(=O)OC)c(NC(=O)CCC(=O)O)s1 | 8.2% (inactive)
CC(C)NC(=O)N(C)C[C@H]1Oc2ccc(NC(=O)CCN3CCOCC3)cc2C(=O)N([C@H](C)CO)C[C@@H]1C | -5.12% (inactive)
O=S(=O)(c1ccccc1F)N1CC[C@@H]2[C@@H](CO)Nc3ccc(-c4cccc(F)c4)cc3[C@@H]21 | 15.1% (inactive)
COc1cccc(S(=O)(=O)N2CC[C@@H]3[C@H]2c2cc(-c4ccc(C#N)cc4)ccc2N[C@@H]3CO)c1 | 0.219% (inactive)
O=C(Nc1ccccc1F)N1C[C@@H]2[C@H](c3ccccc31)[C@H](CO)N2C(=O)C1CC1 | 2.39% (inactive)
C[C@H]1CN([C@@H](C)CO)C(=O)c2cc(NC(=O)CCCN(C)C)ccc2O[C@H]1CN(C)Cc1ccc(-c2ccccc2)cc1 | -0.102% (inactive)
Cc1oc2ccc(O)cc2c1C(=O)c1ccc(Br)cc1 | -1.43% (inactive)
CC(NC(=O)CSc1ccc(S(=O)(=O)N2CCOCC2)cn1)c1ccc(Cl)cc1Cl (stereo not given) | 2.14% (inactive)
COc1ccc(CCNC(=O)C2CCN(Cc3nc(-c4ccccc4F)oc3C)CC2)cc1OC | 7.77% (inactive)
COCC(=O)Nc1ccc2c(c1)C(=O)N(C)[C@H]1CC[C@H](CC(=O)NCc3ccccc3Cl)O[C@@H]1CO2 | -3.04% [at 30 µM] (inactive)
CO[C@H]1CN(C)C(=O)c2cc(NC(=O)Nc3ccc(Cl)c(Cl)c3)ccc2OC[C@H](C)NC[C@@H]1C | -8.06% (inactive)
CN(C)C(=O)c1ccc(-c2ccc3c(c2)[C@@H]2[C@@H](CCN2C(=O)c2ccc(F)cc2)[C@@H](CO)N3C)cc1 | -0.065% (inactive)
COCC(=O)Nc1ccc2c(c1)C(=O)N(C)[C@H]1CC[C@@H](CC(=O)NCc3ccccc3Cl)O[C@@H]1CO2 | 8.6% (inactive)
CCc1nc2c(OCCc3cccc(OC)c3)cccn2c1N(C)C(=O)c1ccc(C)cc1 | 0.686% (inactive)
CO[C@H]1CN(C)C(=O)c2ccc(NC(=O)Nc3cc(Cl)cc(Cl)c3)cc2OC[C@H](C)NC[C@@H]1C | 9.25% (inactive)
CO[C@H]1CN(C)C(=O)c2cc(NC(=O)Nc3cc(Cl)cc(Cl)c3)ccc2OC[C@H](C)NC[C@H]1C | -12.7% (inactive)
Nc1c(C(=O)NCc2ccco2)nnn1Cc1ccccc1 | 1.35% (inactive)
C[C@@H]1CN([C@H](C)CO)C(=O)c2cccc(NC(=O)Nc3ccc(C(F)(F)F)cc3)c2O[C@H]1CN(C)C(=O)Nc1cccc2ccccc12 | 6.53% (inactive)
O=C(Nc1nc(-c2ccncc2)cs1)C1COc2ccccc2O1 (stereo not given) | 3.61% (inactive)
